Screening data from PubChem BioAssay.
Rows were chosen to be rich in hits. Some 3.1% of all compounds tested hit in one or more screens of this group.
UHRF1 binding: blocks human UHRF1 binding to methylated DNA. UHRF1 binding to methylated oligo, TR-FRET. inhibition, % at 4.4 µM. 370,000 compounds, 0.75% hits. Q96T88; in the data active = inhibition above about 21%;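 also: UHRF1 SRA domain binding a hemimethylated CpG hairpin DNA probe; 0% = median of test compound wells and 100% = reference inhibitor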
Rin1 Abl inh: inhibitors of human Rin1-Abl protein interaction; P00519+Q13671; TR-FRET Rin1/Abl binding, biochemical; inhibition, % at 7.35 µM; 360,000 compounds, 0.4% hits; in the data active = inhibition above about 5%, passing the limit was not always enough
LEDGF integ inh: blocks HIV-1 LEDGF/p75-dependent DNA integration; inhibition, % at 3.7 µM; 370,000 compounds, 0.64% hits; TR-FRET IN-LEDGF/p75 DNA integration, Eu/Cy5;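 active = inhibition above the screen-wide mean plus 3 SD, cut at about 13% in these data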;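 also: signal is the Cy5 over europium emission ratio at 671 and 618 nm; 0% = plate median of compound wells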
Neddyl block: inhibitors of human cullin neddylation; P61081+Q13564; TR-FRET cullin neddylation, biochemical; calls only at 25 µM; 360,000 compounds, 0.58% hits; AID 651699; in the data active = inhibition above about 36%
KLK7 zymogen act: activators of human kallikrein-7 zymogen | purified proKLK7, EDANS-DABCYL substrate fluorescence; 100% is mature enzyme control, 0% vehicle | activation, % at 7 µM | 370,000 compounds, 0.9% hits | AID 652039;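 active = activation above the mean of all tested compounds plus 3 SD, computed per campaign excluding outliers beyond control limits, cut at about 13% in these data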
MBD2 DNA inh: blocks human MBD2 binding to methylated DNA. inhibition, % at 4.4 µM. Q9UBB5. TR-FRET, MBD2 binding to methylated oligonucleotide. 370,000 compounds, 0.31% hits; in the data active = inhibition above about 13%
Target sequence (Q9UBB5 whole entry, looked up): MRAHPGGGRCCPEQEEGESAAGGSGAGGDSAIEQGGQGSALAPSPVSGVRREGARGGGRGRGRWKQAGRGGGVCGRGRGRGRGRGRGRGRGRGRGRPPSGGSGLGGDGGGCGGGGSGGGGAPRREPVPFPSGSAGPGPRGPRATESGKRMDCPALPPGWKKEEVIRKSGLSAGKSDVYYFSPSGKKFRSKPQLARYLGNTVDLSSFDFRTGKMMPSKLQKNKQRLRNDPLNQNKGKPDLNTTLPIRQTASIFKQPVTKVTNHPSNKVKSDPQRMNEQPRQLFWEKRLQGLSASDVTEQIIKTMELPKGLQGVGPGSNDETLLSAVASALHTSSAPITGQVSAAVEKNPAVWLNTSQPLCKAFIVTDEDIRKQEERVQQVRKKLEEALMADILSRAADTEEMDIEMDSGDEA
IN multimer up: HIV-1 integrase multimerization activation, counter-screen; shares compounds with LEDGF integ inh; TR-FRET HIV-1 integrase multimerization, biochemical; activation, % at 7.7 µM; 2,000 compounds, 17% hits; in the data active = activation above about 8.9%
TRFRET interf: optically interferes with TR-FRET readout in LEDGF counter-screen. AID 1053135. 2,000 tested, under 10 active. shares compounds with LEDGF integ inh. TR-FRET optical interference counterscreen, HIV-1 IN multimerization. inhibition, % at 7.7 µM;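 active = inhibition above the mean over all tested compounds plus 3 SD, which no compound reached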;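 also: 0% = integrase with antibodies and DMSO and 100% = antibodies without integrase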
IN-LEDGF confirm: confirmation of HIV-1 LEDGF/p75-dependent integration inhibitors | inhibition, % at 3.7 µM | TR-FRET LEDGF/p75-dependent HIV-1 integration, biochemical | shares compounds with LEDGF integ inh | AID 1053136 | 2,000 compounds, 36% hits; in the data active = inhibition above about 14%
The depositor's hits bear a star; i = inactive; nt = no result given.

SMILES	UHRF1 binding	Rin1 Abl inh	LEDGF integ inh	Neddyl block	KLK7 zymogen act	MBD2 DNA inh	IN multimer up	TRFRET interf	IN-LEDGF confirm
Cc1ccc(NC(=O)CN2C(=O)N/C(=C/c3ccco3)C2=O)cc1	34*	0	21*	i	0	11	14*	-69	26*
CC(Sc1nnc(-c2ccccc2Br)o1)C(=O)N1CCOCC1 (configuration not stated)	-1	-2	23*	i	0	-7	-2	8	-4
Cc1ccc(/C=C/C(=O)Nc2cccc3cccnc23)o1	-1	-1	14*	i	0	-7	2	-8	1
CCCCNC(=O)C1C(c2ccc(C(F)(F)F)cc2)=Nc2ccccc2N1C(C)=O (configuration not stated)	1	nt	-2	i	-1	-9	nt	nt	nt
CCC(CC)C(=O)N(C)c1c(C)nc2c(OCc3ccc(F)c(F)c3)cccn12	0	-5	21*	i	-1	2	1	-5	3
CC[C@]12c3[nH]c4cc(-c5ccco5)ccc4c3CCN1C(=O)[C@@H](CC(=O)NCCC1=CCCCC1)C[C@@H]2C(=O)N1CCN(C(=O)c2ccco2)CC1	nt	-5	nt	nt	nt	nt	nt	nt	nt
O=S(=O)(O)c1ccc(O)c2cc(Nc3ccccc3)ccc12	92*	7	87*	i	-14	70*	66*	-236	77*
COc1cc(C2NC(=O)c3ccccc3O2)ccc1OC(C)C (configuration not stated)	0	-2	-1	i	-3	-2	nt	nt	nt
CC(C)c1ccc(/C=C/C(=O)NCCCc2ccccc2)cc1	-4	-2	76*	i	0	-2	3	-15	-1
CCOC(=O)C1=C(C)NC(C)=C(C(=O)OCC)C1C(=O)OCC(N)=O	-1	-1	-4	i	4	0	nt	nt	nt
CCOC(=O)c1c(C)[nH]c(C)c1C(=O)COc1ncnc2cc([N+](=O)[O-])ccc12	1	-5	2	i	0	-5	nt	nt	nt
COc1cc2c(cc1OC)C(C(=O)Nc1cc(OC)c(OC)c(OC)c1)C(c1cccnc1)N(C)C2=O (configuration not stated)	-2	3	1	i	0	-7	nt	nt	nt
CN(C)c1ccc(NC2=C([N+](=O)[O-])CS(=O)(=O)C2)cc1	-3	-2	24*	i	0	-8	7	-34	1
CC(=O)NNC(=O)c1sc(=S)n(C)c1C	3	-1	22*	i	1	1	1	-5	1
CN1C(=O)C[C@@](C#N)(C(=O)Nc2nc3ccc(F)cc3s2)[C@H]1c1ccccc1	0	nt	-1	nt	0	2	nt	nt	nt
CCN(Cc1ccccc1)C(=O)CCCN1C(=O)COc2ccc(C)cc21	2	nt	-4	nt	0	0	nt	nt	nt
CCc1c(C)nc2ncnn2c1N1CCC(C(=O)Nc2cccc(C(C)=O)c2)CC1	2	-2	-1	i	0	5	nt	nt	nt
CC(NS(=O)(=O)c1ccc(Cl)cc1)C(=O)NCc1ccco1 (configuration not stated)	25*	0	18*	i	0	10	0	2	-11
CCn1c(C)cc(/C=C2\NC(=O)N(Cc3ccccc3)C2=O)c1C	1	-3	17*	i	1	2	1	-3	-4
O=[N+]([O-])c1ccc(/C=[N+](\[O-])[C@@H]2CCCC[C@@H]2/[N+]([O-])=C/c2ccc([N+](=O)[O-])o2)o1	-1	0	19*	i	1	-3	-1	2	34*
COc1ccc2oc(=O)cc(CN3CCN(Cc4ccc(OC)c(OC)c4OC)CC3)c2c1	6	1	7	i	2	0	nt	nt	nt
COc1ccc([C@H]2Cc3cccc(O)c3C(=O)O2)cc1O	-1	-1	-2	i	-1	4	nt	nt	nt
COc1ccc(NC(=O)CCC(=O)Nc2nnc(CC(C)C)s2)cc1Cl	0	0	-4	i	0	2	nt	nt	nt
Cc1noc(C)c1S(=O)(=O)Nc1ccc(C(=O)NC2CCCCC2C)cc1 (configuration not stated)	-2	-3	-1	i	0	-3	nt	nt	nt
CC(=O)N(C)c1ccc(N=Cc2cc3c(cc2[N+](=O)[O-])OCO3)cc1	3	-1	43*	i	-1	-7	7	-33	51*
SMILES	UHRF1 binding	Rin1 Abl inh	LEDGF integ inh	Neddyl block	KLK7 zymogen act	MBD2 DNA inh	IN multimer up	TRFRET interf	IN-LEDGF confirm
CC1CN(C)C(C)C/C1=N/Oc1ccccc1[N+](=O)[O-] (configuration not stated)	-5	-1	26*	i	0	-7	1	-3	1
COc1ccc(N2CC(C(=O)NCc3ccco3)CC2=O)cc1 (configuration not stated)	-1	0	0	i	1	3	nt	nt	nt
CC1(C)CC2CC(C)(CN2/C=N/c2sc3c(c2C#N)CC(C)(C)NC3(C)C)C1 (configuration not stated)	0	-3	-2	i	0	-6	nt	nt	nt
O=C(N/N=C/c1c(O)n(Cc2ccco2)c(=O)[nH]c1=O)c1ccccc1	34*	-1	53*	i	0	-5	13*	-64	6
COCCCN1C(=O)[C@H](CC(=O)NCc2cccc(C(F)(F)F)c2)[C@]2(C(=O)OC)CCCCC=C12	0	nt	-1	nt	0	3	nt	nt	nt
CCCc1nc2ccc(Cl)cn2c1Cc1ccccc1OC	18	1	4	i	0	5	nt	nt	nt
Cc1ccc(N(CC(=O)NC2CCCC2)C(=O)CCC(=O)Nc2nc(C)cs2)cc1	3	3	-1	i	0	2	nt	nt	nt
C[C@H](O)[C@@H]1CN2CCc3c([nH]c4ccccc34)[C@@H]2C[C@@H]1N(C)CC1CCCCC1	2	nt	4	nt	1	-1	nt	nt	nt
Cc1ccc(NC(=O)C2CCCN2C(=O)NC2CCCCC2)cc1C (configuration not stated)	6	0	53*	i	1	2	-4	18	5
CC(CO)NS(=O)(=O)c1cccc(Cl)c1F (configuration not stated)	-1	-3	1	i	-1	1	nt	nt	nt
COC(=O)C[C@@H]1C[C@@H]2c3cc(NS(=O)(=O)c4ccc(F)cc4)ccc3O[C@@H]2[C@@H](CO)O1	7	2	2	i	-1	3	nt	nt	nt
CCn1c(=O)c(C(=O)CN2CCN(S(=O)(=O)c3cc(C)ccc3C)CC2)c(N)n(Cc2ccccc2)c1=O	-2	-3	50*	i	0	0	1	-6	-5
Cc1c(OCC(=O)N2C[C@H]3C[C@@H](C2)c2cccc(=O)n2C3)ccc2c3c(c(=O)oc12)CCCC3	0	-3	4	i	0	-2	nt	nt	nt
COCc1cc(C)nc(Nc2ccccc2C)c1C#N	nt	0	nt	i	nt	nt	nt	nt	nt
CCOc1cc(CNc2ccc(N3CCCCC3)cc2)cc(Br)c1OCC(=O)NC(C)(C)C	-6	2	15*	i	0	-5	2	-10	2
CC1CCN(Cc2c(O)ccc3c2O/C(=C\c2ccco2)C3=O)CC1	nt	-2	nt	i	nt	nt	nt	nt	nt
